The record followed here is ChEMBL document CHEMBL3433997, “St. Jude Leishmania screening dataset” (2016).

Common to all, as to format: functional
Test [1] addresses Solute carrier family 2, facilitated glucose transporter member 1 (Homo sapiens) (UniProt P11166). The test can be described thus: ST_JUDE_LEISH: Cytotoxicity at 2uM final concentration against transgenic Leishmania Mexicana promastigotes LmGLUT1 that are glucose transport deficient and complemented with the human glucose transporter GLUT1. Activity is measured by DNA content using SYBR green in vitro.

Test [2] addresses Hexose transporter 1 (Plasmodium falciparum) (UniProt O97467). The experiment in a line: ST_JUDE_LEISH: Cytotoxicity at 2uM final concentration against transgenic Leishmania Mexicana promastigotes LmPfHT that are glucose transport deficient and complemented with the Plasmodium falciparum hexose transporter. Activity is measured by DNA content using SYBR green in vitro.
Test [3] deals with Glucose transporter (Leishmania mexicana) (UniProt O61059). The test can be described thus: ST_JUDE_LEISH: Cytotoxicity at 2uM final concentration against transgenic Leishmania Mexicana promastigotes LmGT2 that are glucose transport deficient and complemented with the L. Mexicana glucose transporter 2. Activity is measured by DNA content using SYBR green in vitro.

Structures are written as SMILES.

Solute carrier family 2, facilitated glucose transporter member 1 (Homo sapiens), sequence (P11166 whole entry): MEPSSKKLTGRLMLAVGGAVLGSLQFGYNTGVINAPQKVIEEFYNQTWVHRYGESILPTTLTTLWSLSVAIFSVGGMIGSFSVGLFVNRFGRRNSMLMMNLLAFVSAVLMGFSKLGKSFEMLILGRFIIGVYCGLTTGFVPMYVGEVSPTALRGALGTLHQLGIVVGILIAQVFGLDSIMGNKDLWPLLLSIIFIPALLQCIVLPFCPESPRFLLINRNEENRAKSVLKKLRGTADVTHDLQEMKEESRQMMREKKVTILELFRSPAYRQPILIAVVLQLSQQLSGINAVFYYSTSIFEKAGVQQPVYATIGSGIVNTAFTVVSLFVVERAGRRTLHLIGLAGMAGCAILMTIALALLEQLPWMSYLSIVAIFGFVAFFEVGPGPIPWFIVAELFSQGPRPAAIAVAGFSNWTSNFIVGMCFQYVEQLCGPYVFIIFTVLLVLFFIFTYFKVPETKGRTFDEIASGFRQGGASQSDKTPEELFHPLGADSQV

With `O=C(/C=C/c1ccc(Cl)c(Cl)c1)NCCCCN1CCCN(C(=O)Nc2ccc(Cl)c(Cl)c2)CC1`, the inhibition (usually the relative decrease from the control value, in per cent) in test [1] is -2.19%; in test [2], 0.32%; in test [3], -1.91%.
The corresponding values for `CC(C(=O)Nc1ccc(Br)cc1Br)N1CCN(C(=O)c2ccco2)CC1` (stereo not drawn) are -0.66%, 1.36% and 1.86%.
Take `Cc1cc(NCCC(=O)NCCOc2ccccc2)nc(NCc2ccccc2C)n1`: the inhibition in test [1] was 3.15%; in test [2], 0.58%; in test [3], 0.45%.
`Cc1cc(-c2ccnc(Nc3cccc(C#N)c3)n2)cc(C)c1O`: the inhibition in test [1] amounted to 13.8%; in test [2], 16%; in test [3], 7.83%.
Turning to `N#Cc1ccc2[nH]cc(C(=O)CCCCCN(Cc3ccccc3)Cc3ccccc3)c2c1`, the inhibition was 0.31% in test [1], -2.35% in test [2] and -0.24% in test [3].
Take `COC[C@H]1CCCN1Cc1ccc(-c2ccc(-c3nc4ccccc4[nH]3)s2)cc1`: the inhibition in test [1] amounted to 2.15%; in test [2], 1.84%; in test [3] it was 1.25%.
The corresponding values for `O=C(Nc1ccccc1)N(Cc1ccc(-c2ccc(CNCc3ccc4c(c3)OCO4)cc2)cc1)C1CCN(Cc2ccccc2)CC1` are 0.62%, -0.02% and -6.42%.
The corresponding values for `CCOC(=O)c1c[nH]c2c(ccc3ccccc32)c1=O` are -1.23%, 6.87% and 5.93%.
The corresponding values for `COc1ccc2c(NN=Cc3ccccc3)ccnc2c1` are 1.36%, -2.08% and -1.04%.
Consider `CO/C(=C\C=C\c1cc2cc(Cl)c(Cl)cc2[nH]1)C(=O)NC1CC(C)N(C)C(C)C1` (stereo not drawn), for which the inhibition in test [1] was -2.9%; in test [2], -0.97%; in test [3], -1.43%.
The corresponding values for `Cc1cc(N[C@@H](Cc2ccccc2)C(=O)NCc2cccc(F)c2)nc(NCCc2ccccc2)n1` are 5.82%, 4.21% and 2.48%.
Consider `O=C(NCCCCCN1CCC(c2c[nH]c3ccccc23)CC1)Nc1ccc(I)cc1`, for which the inhibition stood at 11% in test [1], 5.79% in test [2] and 9.45% in test [3].
The corresponding values for `O=C(Nc1cc(C(F)(F)F)cc(C(F)(F)F)c1)c1cc(C(F)(F)F)cc(C(F)(F)F)c1` are 0.3%, -0.43% and 1.06%.
Turning to `CCc1ccnc2c(N3CCCC3=O)cc(C(=O)N[C@@H](Cc3ccccc3)[C@H](O)CNC3CCOCC3)cc12`, the inhibition in test [1] is 3.63%; in test [2], 0.4%; in test [3] it was 0.64%.
Take `CC(=O)c1ccc(-c2ccc(C(=O)NCCCCN3CCC(c4ccc5c(c4OCC(N)=O)CCCC5)CC3)cc2)s1`: the inhibition was 1.36% in test [1], 0.76% in test [2] and 1.72% in test [3].
The corresponding values for `Cc1cccc(C(=O)Nc2ccnc(N3CCC(N(C)Cc4ccc(C#N)cc4)CC3)c2)c1` are 3.54%, 2.52% and 3.1%.
Take `CCC(C)CC(=O)Nc1ccc(OC)c(S(=O)(=O)N[C@@H]2CCN(C#N)C2)c1` (stereo partly drawn): the results for the inhibition in test [1], in test [2] and in test [3] were -0.28%, -0.4% and -0.94%, respectively.
The corresponding values for `Cc1cc2c(cc1C(F)(F)F)N(C(=O)Nc1cc(OCCN(C)C)cc(C(F)(F)F)c1)CC2` are -0.72%, -1.6% and -0.42%.
Take `O=C(/C=C/c1ccc(Cl)c(Cl)c1)NCCCCCN1CCC(c2n[nH]c(-c3ccccc3)c2Br)CC1`: the inhibition in test [1] was 1.29%; in test [2], -2.38%; in test [3], 0.22%.
The corresponding values for `COC(=O)[C@@H](NC(=O)[C@@H](Nc1ccc(C#N)c2ccccc12)C(C)(C)C)c1ccc(O)cc1` are 2.65%, 1.12% and 0.19%.
The corresponding values for `O=C(Nc1ccc(Cl)c(C(F)(F)F)c1)NC1CCN(CCCCCNC(=O)C2CC2c2ccc(Cl)c(Cl)c2)CC1` (stereo not drawn) are 7.55%, 9.26% and 6.43%.
On to `CN1CCC(Oc2cc(CN3CC[C@H](NC(=O)c4ccc(Cl)c(Cl)c4)C3)ccc2I)C1` (stereo partly drawn), for which the inhibition in test [1] was -0.57%; in test [2] it was 0.84%; in test [3] it was 2.33%.
Turning to `COc1cc2c(c(Cl)c1OC)CCN(Cc1ccccc1)CC2c1ccc(C(N)=O)cc1` (stereo not drawn), the inhibition in test [1] is 2.24%; in test [2], 1.77%; in test [3], 1.62%.
As to `Oc1ccccc1N1CCN(c2ccc(-c3nc4ccccc4[nH]3)cn2)CC1`, the inhibition worked out at 2.48% in test [1], 1.99% in test [2] and 0.57% in test [3].
The corresponding values for `Cc1ccc(/C=C/C(=O)NC2CCC(N3CCC(c4ccccc4C)CC3)CC2)cc1C` (stereo not drawn) are 4.77%, 4.56% and 1.93%.
The corresponding values for `C=CCOC(=O)N1CCC(CNCc2ccc(-c3cccc(-c4nc5ccccc5[nH]4)c3)cc2)C1` (stereo not drawn) are 3.24%, 1.73% and 3.33%.
The corresponding values for `Cc1ccc(NC(=O)c2nc(N3CCN(c4ccncc4)CC3)ccc2Cl)cc1F` are 13.1%, 7.01% and 5.57%.
Take `Oc1nc(Cc2ccccc2)nc2ccc(Cl)cc12`: the inhibition in test [1] came out at 2.13%; in test [2] it was 2.54%; in test [3] it was 4.12%.
The corresponding values for `CCNc1cc(C(=O)N[C@@H](Cc2ccccc2)[C@H](O)CNC2(CC)CCCCC2)cc(N2CCCCS2(=O)=O)c1` are -0.15%, 0.61% and -2.89%.
The corresponding values for `O=C(NCCCCN1CCC(c2ccc3c(c2OCCCO)CCCC3)CC1)c1ccc(-c2ccc(C(F)(F)F)cc2)c(CO)c1` are -0.96%, -0.59% and -0.61%.
On to `c1cc(-c2ccc(CNCCCn3ccnc3)cc2)cc(-c2nc3ccccc3[nH]2)c1`, for which the inhibition in test [1] amounted to 2.87%; in test [2], 2.53%; in test [3] it was 0.93%.
The corresponding values for `CCCC(C)N(Cc1ccc(C(C)(C)C)cc1)C(=O)c1cccc(C#N)c1` (stereo not drawn) are -1.28%, 0.07% and -1.38%.
The corresponding values for `NCCC(=O)Nc1ccc(-c2cnc3[nH]cc(-c4ccc(C(=O)O)cc4)c3c2)cn1` are 1.05%, 1.74% and 0.13%.
The corresponding values for `Cc1ccccc1Nc1nc(NCCCO)c2ccccc2n1` are 13.6%, 12.5% and 8.48%.
For the compound `C(=NN=c1cc(-c2ccccc2)[nH]c2ccccc12)c1cccnc1`, the inhibition in test [1] amounted to 15.1%; in test [2] it was 11.7%; in test [3], 6.62%.
The corresponding values for `CN1CCN(c2ccnc3ccc(NC(=O)Cc4ccc(Br)c5ccccc45)cc23)CC1` are 0.81%, 0.37% and 2.02%.
